Gal4-VP16 FLuc: inhibits Gal4-VP16 luciferase reporter, ROR gamma counter-screen; Potency, µM (series often up to 53.6 µM), without a hit: at the highest dose activity, negative = inhibition, most hits filed as inhibitors; AID 2546; actives 3.5% (n = 310,000); Drosophila S2 Gal4-VP16 UAS-luciferase, luminescence, 20 h;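 note: Gal4-VP16 expression switched on by copper sulfate through the metallothionein promoter; potency is the fitted concentration of half-maximal effect; nearly all actives have a fitted effect of over 50% in size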
IL-1B inflam inh: inflammasome signaling inhibition, IL-1 beta readout; activity change, % at 57.5 µM; THP-1 LPS/ATP IL-1B secretion, AlphaLISA, 16 h; stronger effect = lower value; actives 4.7% (n = 360,000); in the data active = activity change below about -50%; inconclusive = mostly about -30% to -49%
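Secreted IL-1B measured by AlphaLISA bead assay after 16 h compound exposure of THP-1 cells; compounds (final up to 57.5 uM) added 1 h before LPS (250 ng/mL) and ATP (1.25 mM) stimulation; lower signal means less secretion.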
TDP1 cell CPT: growth inhibition of DT40 Tdp1-/-;hTDP1 cells with camptothecin (screen for TDP1 inhibitors) | chicken DT40 Tdp1-/-;hTDP1 cells + 20 nM CPT, ATP luminescence, 48 h | Potency, µM (highest dose often 46.2 µM), inactives show top-dose activity change, negative = growth inhibition, most hits filed as inhibitors | actives 12% (n = 420,000) | AID 686979; note: potency is the fitted concentration of half-maximal effect; nearly all actives have a fitted effect of over 55% in size
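Chicken DT40 Tdp1-/- cells stably complemented with human TDP1 were seeded at 400 cells/well in medium containing 20 nM camptothecin, exposed to pin-transferred compounds, and grown at 37 °C for at least 48 hr. Viability was read as ATP luminescence.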
DT40 TDP1 no CPT: qHTS for Inhibitors of human tyrosyl-DNA phosphodiesterase 1 (TDP1): qHTS in cells in absence of CPT | DT40 Tdp1-/- hTDP1 cells, no CPT, ATP luminescence, 48 h | Potency, µM (top dose mostly 46.2 µM), for inactives: top-dose activity change, negative = growth inhibition, most hits filed as inhibitors | actives 15% (n = 420,000) | AID 686978, 2013; note: potency is the fitted concentration of half-maximal effect; nearly all actives have a fitted effect of over 55% in size
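Seeded 400 DT40-hTDP1 cells/well (vehicle DMSO, no 20 nM CPT); pinned compounds; ≥48 hr at 37 °C; CellTiter-Glo luminescence as viability measure.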
RORg inh: ROR gamma (mouse) transcription inhibition; P51450; Drosophila S2 Gal4-RORgamma UAS-luciferase reporter, 20 h; Potency, µM (top dose mostly 53.6 µM), for the others: at the top dose activity change, negative = inhibition, hits mostly inhibitors; actives 5.4% (n = 310,000); AID 2551; note: potency is the fitted concentration of half-maximal effect; nearly all actives have a fitted effect of over 60% in size
Target sequence (P51450 whole entry, looked up, the tested form may be a part): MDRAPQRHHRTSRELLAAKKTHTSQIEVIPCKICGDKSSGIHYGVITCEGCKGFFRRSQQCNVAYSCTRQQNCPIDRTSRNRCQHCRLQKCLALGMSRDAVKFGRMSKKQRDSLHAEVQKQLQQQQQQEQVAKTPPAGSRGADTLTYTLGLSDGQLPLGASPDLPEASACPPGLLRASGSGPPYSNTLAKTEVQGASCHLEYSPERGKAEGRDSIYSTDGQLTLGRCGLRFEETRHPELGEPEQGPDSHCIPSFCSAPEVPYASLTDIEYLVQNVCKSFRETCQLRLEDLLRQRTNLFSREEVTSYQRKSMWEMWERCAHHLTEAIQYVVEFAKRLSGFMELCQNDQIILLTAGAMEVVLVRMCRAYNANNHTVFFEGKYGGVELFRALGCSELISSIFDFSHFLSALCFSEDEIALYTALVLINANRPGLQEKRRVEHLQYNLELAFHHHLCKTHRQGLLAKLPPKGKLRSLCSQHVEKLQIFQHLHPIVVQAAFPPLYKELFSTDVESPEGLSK
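Drosophila S2 cells stably expressing Gal4-DBD/mouse RORγ fusion under metallothionein promoter plus UAS-luciferase; compound 1 h, then 700 uM CuSO4 induction for 20 h at ambient temperature; inhibition read as reduced luminescence.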
ELG1 repair inh: inhibitors of ELG1-dependent DNA repair in HEK293T cells | HEK293T ELG1-luciferase reporter, luminescence, 16 h; DNA damage induced by 5-fluorouridine | Potency, µM (series often up to 46.1 µM), without a hit: at the top dose activity change, negative = inhibition, hits mostly inhibitors | actives 2.3% (n = 330,000); note: potency is the fitted concentration of half-maximal effect; nearly all actives have a fitted effect of over 55% in size
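In this reporter screen, reduction of luminescence relative to DMSO vehicle indicated activity. Compounds and 5-fluorouridine were added together to 2,000 cells per well, incubated for 16 hr at 37 °C, then developed with ONE-Glo.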
* = called active by the depositor; u = inconclusive; x = not tested or not shown; [ ] = another dose, or the depositor's remark. Compounds with a hit are over-represented: about 21% of the library has one in this group of screens. Unless noted, calls come from the whole dose curve; as a rule, active = well fitted curve in the direction sought with a large enough effect; inconclusive = small, poorly fitted or top-dose-only effect, or another doubt; inactive = no such curve, though single readings can be large; an effect the other way counts as inactive or inconclusive. % is set by controls: 0 for no effect and ±100 for the full control effect.

SMILES	Gal4-VP16 FLuc	IL-1B inflam inh	TDP1 cell CPT	DT40 TDP1 no CPT	RORg inh	ELG1 repair inh
Cc1noc(C)c1CSc1nnc(-c2ccccc2F)n1CCc1ccccc1	2%	0	18µM*	u	-38%	u
COc1ccccc1NC(=O)N(C)C[C@H]1Oc2ncc(Br)cc2C(=O)N([C@H](C)CO)C[C@H]1C	x	15	3%	u	x	x
COc1cc(C(=O)N(Cc2ccc(C)o2)C2CCS(=O)(=O)C2)cc(OC)c1OC (stereo unspecified)	11%	22	-1%	14%	-16%	1%
CC(=O)NNC(=O)c1nc(-c2ccccc2)c(C)o1	-2%	-6	-1%	-6%	-19%	-20%
c1ccc(-c2sc3ccccc3c2-c2ccc(OCCN3CCCC3)cc2)cc1	x	u	21µM*	15µM*	x	18%
O=C(c1ccccc1)n1c(=S)nc2ccccn21	u	20	u	u	u	u
Cc1ccc2c(CNCc3cccc(Cl)c3)c(C(=O)O)n(Cc3ccc(F)cc3Cl)c2c1	x	x	3.3µM*	3.3µM*	x	x
COc1ccc(CNC(=O)CCC2N=C3c4ccccc4N=C(SCC(=O)NCC4CCCO4)N3C2=O)cc1 (stereo unspecified)	24%	22	1%	3%	-17%	13%
CCOC(=O)[C@@H]1[C@H]2COc3ccc(Br)cc3[C@@H]2N2C(=O)N(c3ccccc3)C(=O)[C@@]12C	6%	18	u	-17%	10µM*	-15%
COC(=O)COc1cccc(NC(=O)c2ccc(C)cc2)c1	u	-3	-15%	-15%	u	-4%
CC(=O)c1cc2c(=O)c3cc(C)ccc3oc2nc1C	2%	-11	u	u	21%	u
CC(=O)Nc1cc(C(=O)N2CCSCC2)cc2ncn(CCc3ccccn3)c12	x	x	-3%[9.04 µM]	-6%	x	x
Cc1cc(C)nc(SCC(=O)c2c(N)n(C)c(=O)n(C)c2=O)n1	-1%	19	-18%	-22%	-4%	1%
COc1ccc(Cc2nnc(N/N=C/c3ccc(O)cc3O)[nH]c2=O)cc1OC	-13%	-53*	5.8µM*	5.8µM*	22%	0%
Cc1[nH]c2ccc(-c3nnc(SCC(=O)NCc4ccco4)n3Cc3ccccc3)cc2c1C	7%	0	u	23µM*	18%	u
CC(C)=CCC/C(C)=C/CO/N=C1/C[C@@H](O)[C@@H](O)[C@@H]2[C@@H]3C(=O)N(C[C@@H]4CCCO4)C(=O)[C@H]3CC[C@H]12	-23%[10 µM]	x	x	x	5%[10 µM]	x
O=C(CCNC(=O)C1CCN(S(=O)(=O)c2ccc(F)cc2)CC1)NCc1ccc(Cl)cc1	-9%	18	-8%	-17%	19%	u
Cc1ccccc1CSCC(=O)Nc1ccccc1F	-7%	11	20%	-14%	16%	u
COc1ccc(Cl)cc1N(CC(=O)N(C)C)S(=O)(=O)c1ccc(C)c([N+](=O)[O-])c1	-9%[10 µM]	20	u	21µM*	5%	9%
CCCCCc1c(C)nc(Nc2ccccc2)[nH]c1=O	4%[0.365 µM]	-4	21µM*	18µM*	u	-13%
Nc1nc(-c2cccs2)c(NC(=O)c2ccccc2)s1	u	-95*	16µM*	18µM*	5%[10 µM]	0%
C[C@H](CO)N1C[C@H](C)[C@@H](CN(C)C)Oc2c(NC(=O)CCC(F)(F)F)cccc2C1=O	x	7	-7%	-6%	x	15%
CN(C)c1ccc(-c2nc(NCc3cccnc3)c3ccccc3n2)cc1	14µM*	x	3.7µM*	4.1µM*	u	x
CSc1nc(SCC(=O)NCc2ccco2)c2c3c(sc2n1)COC(C)(C)C3	1%	86	13µM*	8.2µM*	1%	u
CC(/C=C/C=C/c1ccccc1)=N/NC(=O)CNc1ccccc1C	13%	6	10µM*	u	0%	5%
SMILES	Gal4-VP16 FLuc	IL-1B inflam inh	TDP1 cell CPT	DT40 TDP1 no CPT	RORg inh	ELG1 repair inh
CCOC(=O)c1c(NC(=O)CCCOc2ccccc2C)sc2c1CCC(C)C2 (stereo unspecified)	x	x	-12%	-3%	x	x
Cc1ccccc1-c1nc(CS(=O)(=O)CC(=O)NCc2cccc(Cl)c2)c(C)o1	x	x	16µM*	u	x	x
Cc1ccc(/C=N/NC(=O)CSc2nc3ccccc3s2)o1	4%	14	7%	-13%	-33%	u
O=C(Nc1cc(-c2ccccc2)[nH]n1)c1ccccc1F	-9%	-57*	-27%	u	-42%	u
COc1cc(OC)c(NC(=O)c2cc(C(C)=O)n3ccccc23)cc1Cl	x	x	7.3µM*	u	x	x
Cc1cccc(N2CCN(C(=O)Cn3c(=O)c4cccn4c4ccc(F)cc43)CC2)c1C	x	x	21µM*	10µM*	x	x
CCCN(CCC)C(C)C(=O)NCC1(c2ccccc2)CCCC1 (stereo unspecified)	-16%	21	u	u	14%	-3%
CC1(C)O[C@H]2C[C@@H]3[C@H]4CCC5=CC(=O)CC[C@@]5(C)[C@]4(F)[C@@H](O)C[C@@]3(C)[C@@]2(C(=O)CCl)O1	-15%[17 µM]	x	x	x	-32%[2.98 µM]	x
O=C(C1=C(O)C(=O)N(c2nc3ccc(Cl)cc3s2)C1c1ccco1)c1ccco1 (stereo unspecified)	x	63	u	2.3µM*	x	-9%
COc1ccc2c(c1)OC/C(=C/c1cccs1)C2=O	u	-27	3%	u	-30%	u
NS(=O)(=O)c1ccc(N2CCOCC2)c(C(=O)NCc2ccc3c(c2)OCO3)c1	x	9	u	u	x	1%
Cc1cc(Br)ccc1NC(=S)N1CCOCC1	1%	-26	2%	4%	13µM*	-5%
O=C(NCCOc1ccccc1)c1ccccc1Cl	u	-22	7%	2%	-26%	u
